Assay outcomes: PubChem BioAssay, Pan Lab, Icahn School of Medicine at Mount Sinai
Many of the other results were omitted from the sample, so hits are more common in it than they were.
RBX1-CUL1 inh: human ROC1-CUL1 E3 ligase inhibition; P62877+Q13616; inhibition, % at 10 µM; 0.6% of 140,000 active; in vitro K48 di-Ub FRET, acceptor:donor ratio, 45 min; in the data active = inhibition above about 25%
Large screens that a line does not name were inactive.

O=C(Nc1ccccc1COC(=O)c1ccco1)c1ccco1	none
Cc1ccccc1-n1nnc(-c2nnc(-c3ccccc3)o2)c1C	none
CCN=C1CC=C(Br)C=C(C(=O)/C=C/c2ccc(OC)cc2)C1=O	none
O=C(Nc1ccncc1)c1ccc(CNS(=O)(=O)c2cccc(C(F)(F)F)c2)cc1	none
COC(=O)c1ccccc1NCN1C(=O)S/C(=C\c2ccccc2)C1=O	none
CCOC(=O)c1nnn2c1nc(Cl)c1ccccc12	RBX1-CUL1 inh 79.0
COc1ccc(-c2cc(C(F)(F)F)n3nc(C(=O)N4CCc5ccccc5C4)c(Br)c3n2)cc1	none
O=C(c1ccc(Cl)c(Cl)c1)N1CCN(Cc2ccco2)CC1	none
c1ccc(C2=NC3(CCCCC3)N=C2c2ccccc2)cc1	none
CC(C)CC(=O)N1CCC(N2CCCC(C(=O)NCCc3ccccc3)C2)CC1 (centres undefined)	none
O=C1NN(c2cccc(F)c2)C(=O)/C1=C\c1ccc(-c2ccc(C(=O)O)cc2)o1	none
Cc1ccccc1C(=O)Nc1sc2c(c1C(=O)O)CCC(C(C)(C)C)C2 (centres undefined)	none
Cc1ccc(C(=S=O)c2ccc([N+](=O)[O-])cc2)cc1	none
O=C(N/N=C/c1ccccc1O)c1n[nH]c2c1CCCC2	none
CNCc1cc(Br)ccc1OC	none
O=C(O)COc1ccc(Br)cc1Cl	none
COc1cc(Br)c(Br)c(C=Nc2ccc(NC(=O)c3ccccc3Br)cc2)c1O	none
c1ccc2nc3c(nc2c1)c1ccccc1n3CN1CCCCC1	none
CSC1=N/C(=C\c2ccc(F)cc2)C(=O)S1	none
C=CCn1c(SCC(=O)Nc2sc(C(=O)OCC)c(C)c2C(=O)OCC)nc2scc(-c3ccco3)c2c1=O	none
COc1ccc(S(=O)(=O)Nc2ccc(-c3cn4ccsc4n3)cc2)cc1	RBX1-CUL1 inh 96.7
C=CCn1c(CNc2ccccc2)nnc1SC(C)C(=O)N/N=C/c1ccc(N(CC)CC)cc1 (centres undefined)	none
CCOC(=O)c1c2c(n(CC(=O)c3ccc(Br)cc3)c1C)C(=O)C(=O)c1ccccc1-2	none
O=C(/C=C/c1ccco1)Nc1scc(-c2cccs2)c1C(=O)O	RBX1-CUL1 inh 28
CC1=NOC(=O)/C1=C\c1cccs1	none
O=C(COc1ccc(Cl)cc1Cl)Nc1ccc(Cc2ccc(NC(=O)COc3ccc(Cl)cc3Cl)cc2[N+](=O)[O-])c([N+](=O)[O-])c1	none
CCC(=O)NNc1cc(N2CCCC2)nc(N2CCCC2)n1	RBX1-CUL1 inh 74
C=CCN1C(=O)/C(=C/c2ccc(-c3cccc(C(F)(F)F)c3)o2)C(=O)NC1=S	RBX1-CUL1 inh 103
Cc1nc2ccc(C(=O)Nc3ccc(N4CCOCC4)cc3)cc2s1	none
COC(=O)c1ccc(/C=C2\SC(=S)N(CCCCCC(=O)O)C2=O)cc1	RBX1-CUL1 inh 81
CCC(=O)N1c2ccccc2-c2nnc(SC)nc2OC1c1ccc(-c2ccc(C)c(Cl)c2)o1 (centres undefined)	none
O=C(N1CCOCC1)N1CCc2[nH]nc(CC3CCCCC3)c2C1	none
CSc1nsc(SCSc2nnc(-c3ccccc3)o2)n1	none
O=C1C=CC2=C(c3ccccc3C(=O)O)C3C=CC(=O)C(Br)C3OC2=C1Br (centres undefined)	RBX1-CUL1 inh 113
COCc1c(C(=O)NCCN2CCOCC2)cnn1-c1ncc2c(n1)-c1ccccc1CCC2	none
C=CCOc1c(Br)cc(CNCCCN2CCOCC2)cc1OCC	none
COC(=O)c1ccccc1-n1c(C)cc(/C=C2\C(=O)NC(=S)N(c3ccc(OC)cc3)C2=O)c1C	none
COc1ccc(-c2cc(C(F)(F)F)n3nc(C(=O)NCc4ccco4)c(Br)c3n2)cc1	RBX1-CUL1 inh 28.9
NC(=O)c1sc2nnc(-c3ccco3)c(-c3ccco3)c2c1N	none
Cc1ccc(N2NC(=O)/C(=C/c3cc(Cl)ccc3O)C2=O)cc1C	none
O=C1NN(c2ccc(Cl)c(Cl)c2)C(=O)/C1=C\c1c2ccccc2cc2ccccc12	none
CC(c1cccnc1)c1c(Cl)[nH]c2ccccc12 (centres undefined)	none
Cc1ccc(Cn2c(C)c(C)n3c4c(=O)[nH]c(=O)n(C)c4nc23)cc1	none
COc1ccc(CC2(CCC(=O)NCCc3ccccc3C(F)(F)F)CCC(=O)N2)c2ccccc12 (centres undefined)	none
N#C/C(=C\C=C(/Cl)c1ccccc1)C(N)=O	RBX1-CUL1 inh 37.5
Cc1cccc(OC(=O)c2ccc(Br)o2)c1	none
CC1CCCCN1Cc1nc(-c2ccccn2)no1 (centres undefined)	none
CC(=O)c1c(=O)n(O)cc2ccccc12	RBX1-CUL1 inh 91.0
O=C(Cc1ccccc1)N1CCN(c2nc(C3CCC3)nc3ccc(Cl)cc23)CC1	none
O=C(O)C(Cc1ccccc1)NS(=O)(=O)c1cccs1 (centres undefined)	none
CCC(C)N1C(=O)S/C(=C/c2ccc(-c3cc(C(=O)O)ccc3Cl)o2)C1=O (centres undefined)	none
O=C(COC(=O)c1ccc2c(c1)C(=O)N(c1ccc(O)cc1)C2=O)c1ccccc1	none
Cc1ccc(NC(=O)CSC2=NC(=O)CC(=N)N2c2ccccc2)cc1	none
OCNc1nc2c3ccccc3nc(CCN3CCCCC3)n2n1	RBX1-CUL1 inh 45.7
